Reference: the supplement of paper PMC3334620
The full ranking holds about 33,000 sequences; the median of “E-score (-0.5 to 0.5)” is about -0.035, and the highest 2% start at about 0.35. What follows is part of a selection rich in the highest values, with near analogues and random picks from the rest.

target: T1, Pdr3 (UniProt P33200); test: PBM E-score (8-mer binding enrichment) (E-score (-0.5 to 0.5)); higher = stronger / more preferred TF binding; settings: protein concentration: 200 nM; construct: GST-full length
T1 sequence: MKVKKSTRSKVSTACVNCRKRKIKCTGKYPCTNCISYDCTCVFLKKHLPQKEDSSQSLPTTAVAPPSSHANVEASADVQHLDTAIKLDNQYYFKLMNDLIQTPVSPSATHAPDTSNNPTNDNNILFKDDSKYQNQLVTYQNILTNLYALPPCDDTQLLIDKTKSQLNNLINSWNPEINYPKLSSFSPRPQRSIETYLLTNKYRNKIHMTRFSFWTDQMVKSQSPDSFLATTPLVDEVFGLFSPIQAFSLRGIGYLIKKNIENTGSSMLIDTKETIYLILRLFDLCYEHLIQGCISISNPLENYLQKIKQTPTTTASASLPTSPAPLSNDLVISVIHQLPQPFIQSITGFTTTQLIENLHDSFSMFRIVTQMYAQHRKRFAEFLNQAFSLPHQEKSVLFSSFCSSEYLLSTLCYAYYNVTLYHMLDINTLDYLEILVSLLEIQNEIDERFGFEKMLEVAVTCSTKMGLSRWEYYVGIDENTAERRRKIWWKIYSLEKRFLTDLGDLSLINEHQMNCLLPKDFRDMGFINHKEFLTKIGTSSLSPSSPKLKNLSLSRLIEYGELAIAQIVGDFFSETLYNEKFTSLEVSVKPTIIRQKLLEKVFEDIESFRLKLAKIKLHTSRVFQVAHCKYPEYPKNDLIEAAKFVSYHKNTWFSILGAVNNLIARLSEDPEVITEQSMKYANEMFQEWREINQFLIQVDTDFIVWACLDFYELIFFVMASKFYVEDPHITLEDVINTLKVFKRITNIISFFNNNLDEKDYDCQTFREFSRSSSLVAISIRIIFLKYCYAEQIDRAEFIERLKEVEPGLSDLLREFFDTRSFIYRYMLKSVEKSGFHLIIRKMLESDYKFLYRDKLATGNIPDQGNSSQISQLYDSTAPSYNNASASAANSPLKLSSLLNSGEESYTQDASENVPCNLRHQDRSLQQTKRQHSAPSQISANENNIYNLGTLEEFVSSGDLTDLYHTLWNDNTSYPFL
Procedure, shortened: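 Using PURExpress in vitro transcription/translation, GST-tagged yeast transcription factors were made in full-length or DNA-binding-domain form. These were applied at about 100-200 nM to double-stranded universal all-10-mer Agilent arrays, and bound protein was detected with fluorescent anti-GST. Scans were normalised with masliner before the Universal PBM Analysis Suite assigned E-scores to ungapped eight-base words pooled with their reverse complements.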

Row | Sequence | PBM E-score
1 | AGCTCCGC | 0.287
2 | ATCACGGC | 0.218
3 | CCACCCGG | 0.359
4 | GGCGCCTA | -0.0415
5 | CTGCTCGA | -0.176
6 | ACGCCGAT | -0.0606
7 | CGGAAACC | 0.425
8 | AGGCGGAC | 0.211
9 | AATTCAGC | 0.0247
10 | AGGAAAGC | -0.105
11 | ATGGAAAG | 0.0226
12 | CACCCGGA | 0.412
13 | CCCGCGAC | 0.175
14 | AGGATCCG | 0.301
15 | AGCGGAAG | 0.341
16 | CACTTACG | 0.121
17 | CCGGAAAC | 0.447
18 | CGCCGACG | 0.0962
19 | AGCGCGGG | 0.324
20 | AGATCTCC | 0.0532
21 | CGTGCGCA | -0.111
22 | CCCCGGGG | 0.412
23 | CCGGGTAC | 0.303
24 | ACCTCGGA | 0.357
